Laboratory results published in article PMC7819943, “Rice protein-binding microarrays: a tool to detect cis-acting elements near promoter regions in rice”.
In all, about 39,000 sequences were measured (“fluorescence intensity (a.u.)”: median about 4,300, highest 2% from about 39,000 on). What follows is part of a selection rich in the highest values, with near analogues and random picks from the rest.

Biological target: T1, OsSMF1 (Oryza sativa, UniProt Q6ZLB0 1-436)
T1 sequence: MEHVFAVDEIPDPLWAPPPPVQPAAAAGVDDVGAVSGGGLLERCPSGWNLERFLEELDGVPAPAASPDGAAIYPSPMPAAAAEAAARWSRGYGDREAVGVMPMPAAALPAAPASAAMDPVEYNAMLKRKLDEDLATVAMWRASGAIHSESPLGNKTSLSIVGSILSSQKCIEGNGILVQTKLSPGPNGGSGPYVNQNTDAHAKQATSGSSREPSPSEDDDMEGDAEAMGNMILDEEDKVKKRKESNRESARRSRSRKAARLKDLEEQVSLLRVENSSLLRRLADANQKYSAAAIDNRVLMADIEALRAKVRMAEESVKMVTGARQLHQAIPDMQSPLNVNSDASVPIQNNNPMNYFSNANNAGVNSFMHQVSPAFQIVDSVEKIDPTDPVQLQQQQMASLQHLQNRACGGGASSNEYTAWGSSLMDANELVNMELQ
Test: protein-binding microarray (RPBM); PBS, 2% BSA, 51.3 ng/ul salmon testes DNA, 50 uM zinc acetate, 200 nM TF, 25 C, 1 h; high values mean tight binding
Conditions: protein: recombinant; tags: N-terminal polyhistidine and DsRed monomer fusion (pET32a); chain copies: 2; label: CyDye5-dUTP incorporated in the synthesized complementary strand; 3' TTTTT single-stranded linker to array surface; dsDNA, one strand shown
Summary of the method: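 The binding signal is fluorescence intensity per array feature (arbitrary units). Readings came from an Axon 4000B scanner after a washed, 2% BSA-blocked, double-stranded custom Agilent array had been incubated for 1 h at 25 °C with 200 nM protein and 50 µM zinc acetate. The protein was a Ni–NTA-purified transcription factor fused N-terminally to polyhistidine and DsRed, expressed in E. coli BL21-CodonPlus.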

Sequence	binding signal
TAAATCGATCCTACGTCACATGACAGACTGGACCCTTGTCCGGAGTCACCTAGTGCAG	10900 fluorescence intensity (a.u.)
CCCCAGAAAGTCCCCATATTTCTAGGAACTTCCGTTCTAGCGGAGTCACCTAGTGCAG	13900 fluorescence intensity (a.u.)
TGCGCCGATAGCTCCTGTCAACGTGTCACGCGCTGCGCCTCGGAGTCACCTAGTGCAG	8650 fluorescence intensity (a.u.)
CGCTGTGGTGTGCAGCGGCGGTGCCACGTCCCTATTTAAACGGAGTCACCTAGTGCAG	10900 fluorescence intensity (a.u.)
CCAGCCCCGCGCCGGCCGCCGTCCGTCCGCCCGCGCGCGGCGGAGTCACCTAGTGCAG	3540 fluorescence intensity (a.u.)
TTAATGCATACTGACAGCTGTTTATGTGCTTCAAATTTACCGGAGTCACCTAGTGCAG	4700 fluorescence intensity (a.u.)
GAGGAGGAGGAGGCTGATGTGGCAGCCTGACATGTGGGGCCGGAGTCACCTAGTGCAG	7020 fluorescence intensity (a.u.)
GGTAATGGGAGAGGCTGATGTGGCGTGAAATCTCTTGCGTCGGAGTCACCTAGTGCAG	16800 fluorescence intensity (a.u.)
CTTCGCTCTCTTTTCCATTGCAGAGCCCTCACGCTTCCGCCGGAGTCACCTAGTGCAG	3570 fluorescence intensity (a.u.)
GAGTTAGCAGTGTTGACCACGGTCAAGGTGCCACGTCATCCGGAGTCACCTAGTGCAG	43000 fluorescence intensity (a.u.)
GATTCGTTGAATACCGTCATTATTGGTGGGTTATCATCATCGGAGTCACCTAGTGCAG	3490 fluorescence intensity (a.u.)
ACCACGACCACCACAACACCACCACCTCTTCTCCTAGTCACGGAGTCACCTAGTGCAG	3570 fluorescence intensity (a.u.)
TCACCCTGTCCTCGTCACGTCCCATTTTACATCCACCACCCGGAGTCACCTAGTGCAG	6570 fluorescence intensity (a.u.)
CGAATAAGCCCTTAATGTGTACGTTATTTGGTTTATCCACCGGAGTCACCTAGTGCAG	3240 fluorescence intensity (a.u.)
ATAGCCCGTCCTCTTCATGGACCACGGTGTACAGCTTGCTCGGAGTCACCTAGTGCAG	3980 fluorescence intensity (a.u.)
CTTTGTCTTAGTATGGTGACTGGTTGCAAATTGATTTGGTCGGAGTCACCTAGTGCAG	3410 fluorescence intensity (a.u.)
CACCGCTACCTACGTTGTCGCCACCCACGTCAATAATCCTCGGAGTCACCTAGTGCAG	6310 fluorescence intensity (a.u.)
ATTTACTGCCTATTCGTGAGTTGGTCCTCCTGACTCTGACCGGAGTCACCTAGTGCAG	3750 fluorescence intensity (a.u.)
ACATCATGCCACATGCTTCCAAGAAGGATCCCATAGATGTCGGAGTCACCTAGTGCAG	4220 fluorescence intensity (a.u.)
GTATTGATGTTCTTACCATAAAAGTAACTCCATGAAAGAACGGAGTCACCTAGTGCAG	41100 fluorescence intensity (a.u.)
AGAATTTGTTCGTCACCCATATATCGGCGTCATGACCTCGCGGAGTCACCTAGTGCAG	3510 fluorescence intensity (a.u.)
GTTAAATTGCCACGTAAGCACCACGTCATACCACGTCAGACGGAGTCACCTAGTGCAG	51500 fluorescence intensity (a.u.)
TACTTTAAGTACATGTATTAGTCAGCTGATATATACCTCACGGAGTCACCTAGTGCAG	4310 fluorescence intensity (a.u.)
TGATGCTACAATAAACATTTACTAATGACGGATTAATTAGCGGAGTCACCTAGTGCAG	3430 fluorescence intensity (a.u.)
TGGCAAATCTCATCAGCAACAGGGACCTCTTGGTGTGACTCGGAGTCACCTAGTGCAG	4290 fluorescence intensity (a.u.)
CTAAGGGTCTAAGAGATGATGCTGTGATGAGGTGGATCATCGGAGTCACCTAGTGCAG	4840 fluorescence intensity (a.u.)
TCAAATCAAATTGCCACGTAAGCGCCACGTCACTGCCACACGGAGTCACCTAGTGCAG	35200 fluorescence intensity (a.u.)

Sequence	binding signal
AAATCTCTCTCCACCCTTTCAGCGCGCCACGTGTCCCACACGGAGTCACCTAGTGCAG	18900 fluorescence intensity (a.u.)
ATACATAGCCATATATAAAATTAATGTGATAACATATTCTCGGAGTCACCTAGTGCAG	3660 fluorescence intensity (a.u.)
GGTGTCGCGTCGCGTCTGCAGTAGAAATGGAAGCCTGGGGCGGAGTCACCTAGTGCAG	3230 fluorescence intensity (a.u.)
GAGAGAGAGAGAGGGATTTCCCCTTGGCTCCGCGTCGATACGGAGTCACCTAGTGCAG	3520 fluorescence intensity (a.u.)
AACCACCCTCCGCCGCCGCCGCCGCTCGCCGTAGTCACCTCGGAGTCACCTAGTGCAG	3180 fluorescence intensity (a.u.)
TATGTATGATCTCTTCCTGTAACATTTTCATCATCTAACCCGGAGTCACCTAGTGCAG	3480 fluorescence intensity (a.u.)
AATAGGAAATAAACATTACTGAGAAAAGGGCTCATGTTGGCGGAGTCACCTAGTGCAG	29300 fluorescence intensity (a.u.)
AATATTGTGTGTTGTTGTGTTGTCATCTGATATATTTTAGCGGAGTCACCTAGTGCAG	6470 fluorescence intensity (a.u.)
ACACATTCCATATCCTTGGACTAATTCACGAGACGAATCTCGGAGTCACCTAGTGCAG	40900 fluorescence intensity (a.u.)
AAGTTCACAGTGCTGACCACGGTCAAGGTGCCACGTCATCCGGAGTCACCTAGTGCAG	35200 fluorescence intensity (a.u.)
GATGTGCGATAGCAGAATGGTGCTAAGTGAGTCACATCGTCGGAGTCACCTAGTGCAG	3970 fluorescence intensity (a.u.)
GTGGAGTGCGGTGGACGGAGCGGCGGGGCGGGGCGGTCAGCGGAGTCACCTAGTGCAG	6720 fluorescence intensity (a.u.)
CGGCGCAGATCCGGCGAGCGGCGGCGGCGGAAGCTGATGGCGGAGTCACCTAGTGCAG	39900 fluorescence intensity (a.u.)
AGCGAGAGAAGATGCTGACGTGGCATCATGACATGTGGGGCGGAGTCACCTAGTGCAG	19300 fluorescence intensity (a.u.)
CAAGTGATAATCTATACCTAGTTGATGATGCCAATATCATCGGAGTCACCTAGTGCAG	4340 fluorescence intensity (a.u.)
AGCAAACATAATTAACATATATATAATAAAGCTCAAAGAGCGGAGTCACCTAGTGCAG	3780 fluorescence intensity (a.u.)
TTGGAGTCCGTGCTGCAGCTGGCTACAGATCTGTAGCCCGCGGAGTCACCTAGTGCAG	37600 fluorescence intensity (a.u.)
TTACGATATAGTGTGCCAATTGGCACACCTACATTTTAGTCGGAGTCACCTAGTGCAG	45700 fluorescence intensity (a.u.)
AGATGATCTAGGCGTGCGTGCATGCATGCGTGGCCCGCCACGGAGTCACCTAGTGCAG	4340 fluorescence intensity (a.u.)
GATTGATGAGGCCGCAAAGCCTGGCTGCCTGCCTGCTTCTCGGAGTCACCTAGTGCAG	54300 fluorescence intensity (a.u.)
TTTAACTATGAGAATATATAGTACGTGTTGAGACATGAAACGGAGTCACCTAGTGCAG	27800 fluorescence intensity (a.u.)
ACGAATTTATTAAGCCTAATTAATCCGTTATTAGCAAATGCGGAGTCACCTAGTGCAG	6210 fluorescence intensity (a.u.)
TTATGGACTGATATGGGCCGTTGGATTGGTTTCGGTTTTGCGGAGTCACCTAGTGCAG	5480 fluorescence intensity (a.u.)
CGCACTCAGCTTGTTCCTCTAACTGTACACAGTGGTACTTCGGAGTCACCTAGTGCAG	26500 fluorescence intensity (a.u.)
GCTTGCTTGCTTGCATCCTCCTCACATTCACCACGAGGTTCGGAGTCACCTAGTGCAG	3670 fluorescence intensity (a.u.)
GCGGTTTATGTACACGTCAGCATTTTGCTTCCTTCCTTCCCGGAGTCACCTAGTGCAG	47800 fluorescence intensity (a.u.)
CCGTTTCCGAATCTCGAGGCGCAAGAGGCCATCGAACGGCCGGAGTCACCTAGTGCAG	38300 fluorescence intensity (a.u.)
